HTR5A inv ag: counter-screen for OPRM1-OPRD1 inverse agonists: human HTR5A inverse agonism | P47898 | HTR5A cell line, luminescence | inhibition, % at 9.3 µM | 0.083% of 340,000 active | AID 504634; in the data active = inhibition mostly above about 23%, no sharp cut-off; inactive = mostly below about 18%;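 note: 0% = cells with DMSO and 100% = no-cell wells with DMSO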
Target sequence (P47898 whole entry, looked up): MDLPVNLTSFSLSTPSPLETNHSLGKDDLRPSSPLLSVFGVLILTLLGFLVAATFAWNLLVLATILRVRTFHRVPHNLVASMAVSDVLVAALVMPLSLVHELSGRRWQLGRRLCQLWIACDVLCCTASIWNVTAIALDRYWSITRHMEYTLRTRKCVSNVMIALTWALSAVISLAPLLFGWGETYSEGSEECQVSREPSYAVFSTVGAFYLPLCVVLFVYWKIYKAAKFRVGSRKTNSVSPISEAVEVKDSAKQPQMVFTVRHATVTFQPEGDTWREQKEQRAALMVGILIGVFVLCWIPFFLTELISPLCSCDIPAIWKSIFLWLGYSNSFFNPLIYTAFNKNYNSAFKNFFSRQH
HTR5A ag: HTR5A agonism, opioid heterodimer counter-screen; HTR5A agonist assay, luminescence, cell-based; activation, % at 9.3 µM; 0.61% of 340,000 active; in the data active = activation mostly above about 9.5%, no sharp cut-off; inactive = mostly below about 7.6%;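 note: 0% = cells with vehicle only and 100% = reference agonist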
OPRM1-OPRD1 ag: OPRM1-OPRD1 heterodimerization agonism | activation, % at 9.3 µM | 0.3% of 340,000 active | AID 504326 | cells, luminescence | P35372+P41143; in the data active = activation above about 18%;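 note: 0% = vehicle-treated cells and 100% = reference agonist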
MOR-DOR inv ag: inverse agonist of human OPRM1-OPRD1 heterodimerization; P35372+P41143; cell-based MOR-DOR heterodimer luminescence, inverse agonism; inhibition, % at 9.3 µM; 0.21% of 340,000 active; in the data active = inhibition above about 22%, passing the limit was not always enough;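 note: 0% = cells with DMSO and 100% = wells without cells with DMSO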
Starred values were filed as active, the others as inactive; i = inactive. The list is not random: actives were taken first. Their share in the collection is about 1.1%.

SMILES	HTR5A inv ag	HTR5A ag	OPRM1-OPRD1 ag	MOR-DOR inv ag
Cc1ccc(NC(=O)CN2C(=O)NC(Cc3c[nH]c4ccccc34)C2=O)cc1S(=O)(=O)N1CCCCC1 (stereo not drawn)	-30	3	1	-8
C#CCOCCOCCOCCNc1nc(N2CCOCC2)nc(N2CCN(C(=O)CCCCCCCCCCNC(=O)[C@@H](CCSC)n3cc(CCO)nn3)CC2)n1	-2	14*	0	2
CC(C)(C)/C(O)=C(/C#N)c1nc2ccccc2[nH]1	7	-3	0	-1
Cc1cccc(NC(=S)N/N=C/c2ccc(Cl)c([N+](=O)[O-])c2)c1	-22	9.3*	8	-44
O=C(NC(c1ccccc1)c1c(O)ccc2ccccc12)c1ccccc1Cl (stereo not drawn)	1	11*	10	-55
C[C@@H]1CN([C@H](C)CO)C(=O)Cc2cc(NC(=O)CCC(F)(F)F)ccc2O[C@@H]1CN(C)C(=O)NC1CCCCC1	-14	5	-1	3
O=C(CN1CCN(c2ccccc2O)CC1)Nc1ccc([N+](=O)[O-])cc1Br	-31	11*	4	-21
O=C(CSc1nc2c([nH]c3ccccc32)c(=O)n1-c1ccccc1F)NCC1CCCO1 (stereo not drawn)	60*	-18	-12	63*
OC(COc1ccc2cc(Br)ccc2c1)CN1CCOCC1 (stereo not drawn)	-11	-2	-1	6
O=C(CSC1=NCCS1)N1CCN(c2ccc(Cl)cc2)CC1	-5	-1	0	1
CN(C(=O)COC(=O)C12CC3CC(CC(Cl)(C3)C1)C2)c1ccccc1	-40	11*	4	-23
O=C(CNS(=O)(=O)c1ccccc1)OCc1cccc([N+](=O)[O-])c1	21	-1	1	-6
COCC(C)n1c(C)cc(C(=O)COC(=O)c2c(C)nn(-c3ccccc3)c2C)c1C (stereo not drawn)	-23	10*	3	-15
CCC(Oc1ccccc1)C(=O)Nc1ccccc1OC (stereo not drawn)	-10	2	2	-12
CCCCCCCCCC(=O)N1c2ccccc2NC(=O)C1CC(=O)Nc1ccc(C(=O)O)cc1 (stereo not drawn)	-1	0	-2	9
CCOc1ccc(S(=O)(=O)N2CN3CCN(C3)C2)cc1	-14	2	-2	9
Cc1ccc(OCC(=O)N2CCN(c3nnc(-c4ccccc4)c4ccccc34)CC2)cc1	4	9.0*	0	-1
O=C1Nc2ccccc2S/C1=C/Nc1cccc(Cl)c1	3	14*	23*	-121
CN(C(=O)C1CCCN1S(=O)(=O)c1ccc(Cl)cc1)c1ccccc1 (stereo not drawn)	0	0	-1	6
CC(=NNS(=O)(=O)c1ccc([N+](=O)[O-])cc1)c1ccc(C)cc1	-44	11*	0	0
Cc1nc(-c2ccc(C(=O)Nc3ccc(F)cc3)cc2)cs1	-37	13*	9	-64
Cc1ccc(-c2noc(CCC(=O)NCc3ccccc3CN3CCOCC3)n2)cc1	15	14*	2	-8
O=C(CCNC(=O)C1CCN(S(=O)(=O)c2ccc(F)cc2)CC1)Nc1nccs1	-15	10*	-2	9
O=C(Nc1nc(-c2cccc3ccccc23)cs1)c1cnccn1	-26	10*	-1	5
CCN(CC)CCCn1c2c(c(SCC(=O)Nc3cc(C)on3)nc1=O)CCC2	4	-2	-2	9
SMILES	HTR5A inv ag	HTR5A ag	OPRM1-OPRD1 ag	MOR-DOR inv ag
CCc1ccccc1S(=O)(=O)Cc1ccc(C(=O)NCc2ccc3c(c2)OCO3)o1	14	-5	0	0
CC(=O)Nc1cccc(/C(C)=N/NC(=O)c2cccc(S(=O)(=O)N3CCOCC3)c2)c1	-24	0	-1	5
CCOC(=O)c1ccc(N=c2sc(C(=O)OC)cc(=O)n2Cc2ccco2)cc1	-3	14*	0	-3
COc1ccc(NC(=O)CC2C(=O)N(c3ccc(F)cc3)C(=S)N2NC(=O)c2ccc(Cl)cc2)cc1 (stereo not drawn)	6	12*	0	-2
CC(C)Oc1cc(NC(=O)CS(=O)CC(=O)Nc2cccc(C(F)(F)F)c2)c(Cl)cc1Cl (stereo not drawn)	-33	3	6	-27
O=c1cc2oc3cc(O)c(O)cc3c(-c3ccccc3[N+](=O)[O-])c-2cc1O	44*	-11	-9	50*
CC(=O)Nc1ccc(-c2cc3ccccc3o2)cc1	30	-3	-3	16
CCOc1ccc(NC(=O)CN2C(=O)S/C(=C/c3cccn3C)C2=O)cc1	-9	3	-1	4
CCC(=O)N1CCc2cc(S(=O)(=O)NCCC(=O)NCc3ccccc3OC)ccc21	-5	11*	-2	9
O=C1[C@H](Oc2ccccc2)[C@@H](c2ccccc2)N1c1ccncc1	-34	9.4*	-4	18
COC(=O)c1ccc(NS(=O)(=O)c2cc(-c3cc(C)no3)ccc2OC)cc1	2	-1	-2	13
